Results on 12 molecules are retold here after PubChem BioAssay.

Calls of active or inactive are those of the source.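 Rule for the calls, unless noted: active = inhibition at or above 50% at 10 µM; inactive = inhibition below 50%.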

One may read the inhibition as the change of the read-out against control, counted positive when it falls.

The nature of assay [1]: inhibitors of TNFa-induced NFkB p65 translocation, primary screen, imaging, HUVEC, MLSMR starter and 10KST1 sets (AID 438;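 active = inhibition above 20% together with a positive visual image hit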;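 note: compound added about 3h40 before a 20 min TNFalpha stimulation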;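 for inhibition: signal is the nuclear over cytoplasmic p65 intensity ratio per well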). To be noted: HUVEC TNFa-induced p65 nuclear translocation; cell count: measured here: nuclei count (cytotoxicity indicator), at 2.08 µM; inhibition: at 2 µM, stronger effect = higher value, 0% TNFa-plus-vehicle, 100% no-TNFa wells.
The nature of assay [2]: inhibitors of mutant huntingtin aggregation, primary screen, imaging, exon1htt(103Q)mCFP cells, high-content imaging (AID 483;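 active = visual image review flags a hit and inhibition of aggregation exceeds 20%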;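 note: compound exposure lasted 3 days before fixation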;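 for nuclei count: percent of the per-plate median nuclei count of sample wells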). The conditions noted are these: exon1htt(103Q)mCFP cell line, aggregate imaging, at 2 µM; inhibition of aggregation: stronger effect = higher value; nuclei count: measured here: cell count, toxicity.
Assay [3] in a line: inhibitors of E-selectin induction by TNFa, primary screen, imaging, HUVEC, immunofluorescence, MLSMR starter and 10KST1 sets (AID 487;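 active = visually confirmed hit in the image check and inhibition above 20%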;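 for inhibition: signal is fraction of cell area covered by stained E-selectin grains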;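 for nuclei count: 100% = median nuclei count of all wells on the same plate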). To be noted: HUVEC TNFalpha-induced E-selectin immunofluorescence imaging, at 2 µM; inhibition: stronger effect = higher value; nuclei count: measured here: cell number, toxicity.
Assay [4] has as its target Voltage-gated potassium channel subunit beta-2 (Rattus norvegicus) (UniProt P62483). The experiment in a line: KvBeta enzyme negative modulators, primary screen, biochemical, NADPH fluorescence (AID 622;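 active = fluorescence slope higher than the sample average by over 3 SD, cut at about -0.22 in these data, passing the limit was not always enough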;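 note: slope of raw intensity against log time taken from 70 to 1610 s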). To be noted: recombinant KvBeta, 4-cyanobenzaldehyde reduction, at 10 µM, stronger effect = higher value.
Assay [5] shares this target. The experiment in a line: KvBeta positive modulators, primary screen, biochemical, NADPH fluorescence (AID 623;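 active = NADPH fluorescence slope more negative than the mean of all samples by about 3 SD, 99.7% confidence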;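 note: fluorescence intensity change per second fitted from 20 to 320 s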). To be noted: Recombinant KvBeta, NADPH fluorescence decrease slope, 10 min; at 10 µM; stronger effect = lower value.
The target in assay [6] is Alpha-2C adrenergic receptor (Homo sapiens) (UniProt P18825). The experiment in a line: modulators of alpha2C/GIRK thallium flux, primary screen, cell-based, HEK293 alpha2C/GIRK1/2 (AID 624;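 active = fluorescence slope after compound addition differing from the mean of all screened samples at 99.7% confidence, in either direction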;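 note: slope of fluorescence ratio to pre-addition baseline per second over 15 to 24 s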). The conditions noted are these: thallium flux BTC fluorescence, at 10 µM, actives lie on both sides.
Sequence of Alpha-2C adrenergic receptor (Homo sapiens) (P18825 whole entry, looked up): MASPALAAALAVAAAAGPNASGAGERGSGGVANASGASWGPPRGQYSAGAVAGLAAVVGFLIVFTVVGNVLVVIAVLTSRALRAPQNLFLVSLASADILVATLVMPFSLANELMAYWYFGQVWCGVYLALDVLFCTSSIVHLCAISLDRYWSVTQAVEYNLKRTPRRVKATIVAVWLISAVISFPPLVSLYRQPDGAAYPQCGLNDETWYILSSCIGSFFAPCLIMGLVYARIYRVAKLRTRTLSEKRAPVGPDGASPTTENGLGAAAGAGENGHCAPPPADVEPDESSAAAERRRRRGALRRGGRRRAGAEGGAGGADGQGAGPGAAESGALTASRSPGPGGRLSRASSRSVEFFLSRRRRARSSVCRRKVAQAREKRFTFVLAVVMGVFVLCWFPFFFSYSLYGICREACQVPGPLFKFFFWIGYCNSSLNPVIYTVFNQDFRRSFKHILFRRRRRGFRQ
The nature of assay [7]: inhibitors of Sendai virus-induced IRF3 signaling, primary screen, TLR/RLR signaling modifier project, cell-based, Sendai virus stimulus, luciferase, 10K MLSCN set (AID 602276).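 Note: firefly luciferase from ISG56 promoter only with Renilla not read in this screen; 0% = Sendai virus plus DMSO and 100% = medium plus DMSO without virus.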 The conditions noted are these: HEK293 RL24 IRF3 luciferase reporter, at 10 µM, stronger effect = higher value. A general note: In a reporter assay the amount or activity of a reporter protein is the signal.
The nature of assay [8]: inhibitors of poly I:C-induced TLR3 signaling, primary screen, cell-based, poly I:C stimulus, luciferase, 10K MLSCN set (AID 602277;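 active = inhibition of the reporter signal at or above 50%; inactive = inhibition below 50%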). The conditions noted are these: HEK293-TLR3 RL24 IRF3 luciferase reporter, at 10 µM, stronger effect = higher value.

Sequence of Voltage-gated potassium channel subunit beta-2 (Rattus norvegicus) (P62483 whole entry, looked up): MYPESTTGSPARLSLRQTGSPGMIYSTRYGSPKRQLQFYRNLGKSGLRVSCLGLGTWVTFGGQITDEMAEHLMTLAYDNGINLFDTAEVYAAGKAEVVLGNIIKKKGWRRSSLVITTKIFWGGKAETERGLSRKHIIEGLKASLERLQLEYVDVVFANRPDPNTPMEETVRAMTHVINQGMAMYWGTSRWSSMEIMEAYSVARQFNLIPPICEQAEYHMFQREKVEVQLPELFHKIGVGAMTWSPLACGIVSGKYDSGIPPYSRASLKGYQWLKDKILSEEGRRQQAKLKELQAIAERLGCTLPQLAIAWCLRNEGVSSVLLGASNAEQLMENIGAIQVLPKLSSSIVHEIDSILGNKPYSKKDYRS

Turning to `COC(=O)c1cc2oc(C)cc2n1CC(=O)Nc1ccc(C)c(C)c1`, the cell count in assay [1] was found to be 386. In addition, the inhibition is 9.1% (inactive) in assay [1], -84.5% (inactive) in assay [3], -0.339% (inactive) in assay [7] and 4.84% (inactive) in assay [8]. Besides, the inhibition of aggregation in assay [2] was 6.1% (inactive). Moreover, the nuclei count in assay [2] was found to be 103%; in assay [3], 115%. The fluorescence slope in assay [4] is -0.337 (inactive). In addition, the NADPH fluorescence slope in assay [5] is -1.2e-05 (inactive). In assay [6], the slope is 0.00552 (inactive).
For `COc1cccc(NC(=O)c2ccco2)c1`, the cell count in assay [1] stood at 596. Besides, the inhibition is 5.6% (inactive) in assay [1], 32.9% (inactive) in assay [3], -31.2% (inactive) in assay [7] and -128% (inactive) in assay [8]. Also, the inhibition of aggregation in assay [2] is 7% (inactive). The values for the nuclei count in assay [2] and in assay [3] were 93.3% and 96.1%, respectively. Besides, the fluorescence slope in assay [4] is -0.401 (inactive). For the same molecule, the NADPH fluorescence slope in assay [5] was 6.1e-06 (inactive). Further, in assay [6], the slope is 0.00282 (inactive).
With `CCCS(=O)(=O)N1CCN(Cc2ccc(OCc3ccccc3)c(OC)c2)CC1`, the cell count in assay [1] stood at 247. Further, the inhibition in assay [1] is -5% (inactive); in assay [3], -25.9% (inactive); in assay [7], -20.2% (inactive); in assay [8], -19.3% (inactive). Besides, the inhibition of aggregation in assay [2] is 9.9% (inactive). Also, the nuclei count worked out at 79.6% in assay [2] and 101% in assay [3]. Moreover, the fluorescence slope in assay [4] was -0.549 (inactive). The NADPH fluorescence slope in assay [5] was -4.2e-05 (inactive). For the same molecule, in assay [6], the slope is 0.0062 (inactive).
As to `COc1ccc(NC(=O)c2cc(C3CC3)on2)c(OC)c1`, the cell count in assay [1] was 603. Further, the inhibition in assay [1] is -2.9% (inactive); in assay [3], -29.1% (inactive); in assay [7], -6.03% (inactive); in assay [8] it was 2.94% (inactive). In addition, the inhibition of aggregation in assay [2] was -2.2% (inactive). Besides, the results for the nuclei count in assay [2] and in assay [3] were 116% and 107%, respectively. Moreover, in assay [4], the fluorescence slope was -0.587 (inactive). In addition, in assay [5], the NADPH fluorescence slope was -4.2e-05 (inactive). Besides, in assay [6], the slope is 0.00532 (inactive).
Turning to `CCOC(=O)N1CCC(N2C(=O)c3ccccc3C2Nc2cc(Cl)c(OC)cc2OC)CC1` (configuration not stated), the cell count in assay [1] came to 761. For the same molecule, the inhibition in assay [1] is -2.3% (inactive); in assay [3] it was -35.7% (inactive); in assay [7], -7.31% (inactive); in assay [8], 4.34% (inactive). Besides, the inhibition of aggregation in assay [2] is -25.4% (inactive). Besides, the nuclei count in assay [2] was 111%; in assay [3], 114%. In addition, the fluorescence slope in assay [4] was -0.596 (inactive). Besides, the NADPH fluorescence slope in assay [5] was -3.8e-05 (inactive). Moreover, the slope in assay [6] was 0.0052 (inactive).
Regarding `COC(=O)CN1C(=O)C(O)(CC(=O)c2ccc(Cl)cc2)c2ccccc21` (configuration not stated), the cell count in assay [1] was 605. Moreover, the inhibition in assay [1] was -0.8% (inactive); in assay [3], -40.7% (inactive); in assay [7], 17.2% (inactive); in assay [8], 36% (inactive). In assay [2], the inhibition of aggregation was -5.5% (inactive). Moreover, the nuclei count in assay [2] was found to be 110%; in assay [3] it was 102%. Further, the fluorescence slope in assay [4] was -0.372 (inactive). Also, in assay [5], the NADPH fluorescence slope is 2.5e-05 (inactive). In assay [6], the slope is 0.00594 (inactive).
Consider `Cc1ccc2c(c1)nnn2C1CCN(C(=O)NC23CC4CC(CC(C4)C2)C3)CC1`, for which the cell count in assay [1] was 471. The inhibition in assay [1] was -9.4% (inactive); in assay [3] it was 19.9% (inactive); in assay [7] it was 18.3% (inactive); in assay [8] it was 22.5% (inactive). The inhibition of aggregation in assay [2] is 11.5% (inactive). In addition, the nuclei count in assay [2] stood at 122%; in assay [3], 98.1%. Also, the fluorescence slope in assay [4] was -0.423 (inactive). In assay [5], the NADPH fluorescence slope was -4e-05 (inactive). Further, in assay [6], the slope is 0.00535 (inactive).
In the case of `CCN(CCO)C(=O)CC(c1ccccc1)c1cc(Br)ccc1O` (configuration not stated), the cell count in assay [1] was 357. Moreover, the inhibition in assay [1] is 15% (inactive); in assay [3], -31.9% (inactive); in assay [7], 13.1% (inactive); in assay [8], 20.3% (inactive). For the same molecule, the inhibition of aggregation in assay [2] is -0.8% (inactive). The nuclei count in assay [2] and in assay [3] was 102% in each case. In addition, in assay [4], the fluorescence slope is -0.331 (inactive). In assay [5], the NADPH fluorescence slope was -6.1e-05 (inactive). In addition, the slope in assay [6] is 0.00761 (inactive).
As for `Cc1cc(C(=O)CN2C(=O)c3ccccc3C2=O)c(C)n1Cc1cccs1`, the cell count in assay [1] was 522. Besides, the inhibition was -14.8% (inactive) in assay [1], -3.3% (inactive) in assay [3], 14.6% (inactive) in assay [7] and 52.1% (active) in assay [8]. The inhibition of aggregation in assay [2] is -1% (inactive). Further, the values for the nuclei count in assay [2] and in assay [3] were 112% and 161%, respectively. For the same molecule, the fluorescence slope in assay [4] was -0.517 (inactive). For the same molecule, the NADPH fluorescence slope in assay [5] is -0.000116 (inactive). In addition, the slope in assay [6] was 0.00475 (inactive).
Turning to `C#CCN1C(=O)C(O)(CC(=O)c2cc(OC)ccc2OC)c2ccccc21` (configuration not stated), the cell count in assay [1] amounted to 841. In addition, the inhibition in assay [1] was -2.9% (inactive); in assay [3], -183% (inactive); in assay [7] it was 17.5% (inactive); in assay [8] it was 20% (inactive). Also, the inhibition of aggregation in assay [2] was 1.3% (inactive). Also, the nuclei count is 97.5% in assay [2] and 124% in assay [3]. The fluorescence slope in assay [4] is -0.411 (inactive). Further, the NADPH fluorescence slope in assay [5] was -3.9e-05 (inactive). In addition, in assay [6], the slope was 0.00497 (inactive).
Consider `Cc1ccc2cc(CN(CCN3CCCC3)C(=O)Nc3ccc(F)cc3)c(=O)[nH]c2c1C`, for which the cell count in assay [1] came out at 540. Further, the inhibition in assay [1] is -29.6% (inactive); in assay [3], -47.4% (inactive); in assay [7], 3.48% (inactive); in assay [8], 16.1% (inactive). The inhibition of aggregation in assay [2] is -45.2% (inactive). Further, the nuclei count in assay [2] was 109%; in assay [3], 111%. The fluorescence slope in assay [4] is -0.587 (inactive). Also, the NADPH fluorescence slope in assay [5] was 2.1e-05 (inactive). Further, the slope in assay [6] was 0.00603 (inactive).
Take `CN(C)CCCN1C(=O)C(=O)/C(=C(/O)c2ccncc2)C1c1cccc(Br)c1` (configuration not stated): the cell count in assay [1] is 245. In addition, the inhibition is -2.8% (inactive) in assay [1], 1.2% (inactive) in assay [3], -6.87% (inactive) in assay [7] and -3.17% (inactive) in assay [8]. Further, the inhibition of aggregation in assay [2] was -9.4% (inactive). Besides, the nuclei count in assay [2] was 94.1%; in assay [3], 103%. Moreover, in assay [4], the fluorescence slope is -0.612 (inactive). Moreover, the NADPH fluorescence slope in assay [5] is -7.1e-05 (inactive). Besides, the slope in assay [6] was 0.00373 (inactive).
